The source made the active and inactive calls. The rule behind the calls is not given here.
What follows are molecules tested against Pantothenate synthetase (Mycobacterium tuberculosis (strain ATCC 25618 / H37Rv)) (UniProt P9WIL5) (assay: Coupled enzyme confirmation of inhibitors against recombinant Mtb PanC (AID 375;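 note: 0% = full reaction with vehicle and 100% = no enzyme background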)). Conditions: coupled enzyme assay; at 10 µM, active compounds read high.
Chain of Pantothenate synthetase (Mycobacterium tuberculosis (strain ATCC 25618 / H37Rv)) (P9WIL5 whole entry, looked up): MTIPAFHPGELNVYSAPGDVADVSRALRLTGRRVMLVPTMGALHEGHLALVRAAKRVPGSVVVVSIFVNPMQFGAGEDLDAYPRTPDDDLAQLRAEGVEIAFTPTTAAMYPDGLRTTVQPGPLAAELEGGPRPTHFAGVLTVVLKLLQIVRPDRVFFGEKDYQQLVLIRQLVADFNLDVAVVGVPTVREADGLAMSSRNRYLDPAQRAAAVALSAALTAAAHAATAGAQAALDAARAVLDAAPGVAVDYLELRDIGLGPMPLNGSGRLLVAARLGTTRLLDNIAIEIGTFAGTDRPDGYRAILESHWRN

Structure (SMILES)	inhibition
COc1ccc(-c2nc(C(N)=O)c3[nH]c(=O)n(-c4cccc(Cl)c4)c3n2)cc1OC	1% (inactive)
N#Cc1nc(-c2ccco2)oc1NCc1ccco1	11% (inactive)
CCCC(=O)Nc1nnc(CC(=O)OCC)s1	3% (inactive)
CCCNC(=O)c1ccccc1C(=O)NCCC	0% (inactive)
COC(=O)c1nn(-c2ccc(-c3ccccc3)cc2)cc1O	0% (inactive)
CCOc1ccccc1C1CC(c2ccc(Br)cc2)Nc2nc(N)nn21 (stereo not given)	10% (inactive)
Cc1ccc2c(c1)CCCN2C(=O)Nc1ccc2c(c1)OCO2	2% (inactive)
O=C(CN1CCN(Cc2ccccc2)CC1)NCC1COc2ccccc2O1 (stereo not given)	0% (inactive)
COC(=O)c1c(-c2ccc(F)cc2)noc1N	2% (inactive)
CC(C)=CC/C=C1\CCC(C(=O)O)C(C(=O)O)C1 (stereo not given)	0% (inactive)
CCOC(=O)c1ccc(NC(=O)CSCc2ccco2)cc1	0% (inactive)
CC(c1ccco1)N(C(=O)c1ccc(S(=O)(=O)N2CCCCC2)cc1)c1ccccn1 (stereo not given)	2% (inactive)
CCS(=O)(=O)N1CCC(C(=O)NC2CCCCCCC2)CC1	1% (inactive)
CCN(c1cccc(C(F)(F)F)c1)S(=O)(=O)c1ccc2c(c1)CCN2C(=O)C1CC1	3% (inactive)
CC1CCN(S(=O)(=O)c2ccc(NC(=O)CSc3nnnn3C)cc2)CC1	2% (inactive)
O=S(=O)(NCC1CCCO1)c1ccc2c(c1)OCCO2 (stereo not given)	0% (inactive)
Cc1cc(O)c(C(C)C)cc1N=C1CSC(=O)N1	0% (inactive)
CS(=O)(=O)N(CC(=O)N1CCc2ccccc2C1)c1ccc2c(c1)OCO2	0% (inactive)
COc1ccc2cnn(-c3ccccc3C)c(=O)c2c1OC	3% (inactive)
O=C(CCN1CCN(C(=O)c2ccco2)CC1)Nc1ccc(F)cc1	2% (inactive)

Structure (SMILES)	inhibition
Cc1nc2oc3c(NCc4ccccn4)ncnc3c2c2c1COC(C)(C)C2	0% (inactive)
COc1ccc(C(=O)Nc2ccc(S(=O)(=O)Nc3onc(C)c3C)cc2)cc1	1% (inactive)
O=C(CN(CCc1ccccc1)C(=O)CNS(=O)(=O)c1ccccc1)NCC1CCCO1 (stereo not given)	0% (inactive)
CCOC(=O)c1cc2sc(C)cc2n1CC(=O)NCc1ccc(F)cc1	2% (inactive)
Cc1ccc(Nc2nc(N)nc(CN3CCN(Cc4ccc5c(c4)OCO5)CC3)n2)cc1	0% (inactive)
CCOc1ccc(OCc2cccc(C(=O)O)c2)cc1	6% (inactive)
CC(C)c1ccc(S(=O)(=O)N2CCN(CCC(=O)Nc3ccc(N(C)C)cc3)CC2)cc1	5% (inactive)
Cc1cc(C)c(C#N)c(SCc2ccc(C#N)cc2)n1	0% (inactive)
COc1ccc(-c2[nH]nc3c2C(c2ccccc2OC(=O)N2CCOCC2)C(C#N)=C(N)O3)cc1 (stereo not given)	5% (inactive)
O=C(c1ccc(Cl)c(Cl)c1)N1CCOCC1	5% (inactive)
O=C1CC(c2ccco2)CC(O)=C1C=NCC1NCCc2ccccc21 (stereo not given)	0% (inactive)
O=C(O)c1ccccc1Nc1cccc(C(F)(F)F)c1	2% (inactive)
O=C(O)C1CC=CCC1C(=O)Nc1cc(Cl)ccc1Cl (stereo not given)	1% (inactive)
C=CCSc1ncccc1C(=O)O	0% (inactive)
O=C(NCc1ccccc1)C1CCCN1S(=O)(=O)c1cccc2cccnc12 (stereo not given)	0% (inactive)
CCCCC(CC)CNC(=O)C1CCCN(S(=O)(=O)c2cnc[nH]2)C1 (stereo not given)	0% (inactive)
CCn1c(=O)cc(SCC(=O)N2CCOCC2)c2ccccc21	11% (inactive)
CCOC(=O)c1[nH]c2ccc(OC)cc2c1NC(=O)CCN1CCC(C)CC1	0% (inactive)
CCN(CC)S(=O)(=O)c1ccc(NC2c3ccccc3C(=O)N2CCN2CCOCC2)cc1 (stereo not given)	0% (inactive)
Cc1ccc(C)c(S(=O)(=O)C(C#N)c2nc3ccccc3nc2N2CC(C)OC(C)C2)c1 (stereo not given)	0% (inactive)

Source: PubChem BioAssay
